# Assay results from PubChem BioAssay (NCI).
# Compounds without any hit were thinned out: in the full panel of roughly 79,000, 15% have a hit. A number with no mark means an inactive call. The source made the active and inactive calls. Cut-off read from the data, not from the text of the source: active = growth inhibition above about 70%; inactive = the rest.
# How the values were obtained:
# [1] = NCI Yeast Anticancer Drug Screen. Data for the rad50 strain (AID 155);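 note: 0% = growth of vehicle-only cultures of the same strain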; conditions: S. cerevisiae rad50 strain growth inhibition; at 50.0 µM; active compounds read high
# Procedure, shortened: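 Inhibition values express reduced yeast growth in compound-treated cultures relative to vehicle-treated controls.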
# [2] = NCI Yeast Anticancer Drug Screen. Data for the mec2-1 strain (AID 157); conditions: S. cerevisiae mec2-1 strain, at 50.0 µM, active compounds read high
# Procedure, shortened: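 Mutant yeast (mec2-1) grown with compound; growth inhibition relative to vehicle control reported.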
# [3] = NCI Yeast Anticancer Drug Screen. Data for the sgs1 mgt1 strain (AID 161);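 note: 0% = growth of cultures given vehicle only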; conditions: S. cerevisiae sgs1 mgt1 strain, at 50.0 µM, active compounds read high
# Procedure, shortened: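 Compounds are added to genetically altered yeast, and growth is compared with cultures given vehicle alone to give percent inhibition.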
# [4] = NCI Yeast Anticancer Drug Screen. Data for the cln2 rad14 strain (AID 165);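 note: 0% = growth equal to vehicle treated cultures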; conditions: S. cerevisiae cln2 rad14 strain, at 50.0 µM, active compounds read high
# Procedure, shortened: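 Readout is yeast growth inhibition versus vehicle-treated controls, using a strain with cln2 and rad14 alterations exposed to compound.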
# [5] = NCI Yeast Anticancer Drug Screen. Data for the bub3 strain (AID 167); conditions: S. cerevisiae bub3 mutant strain, at 50.0 µM, active compounds read high
# Procedure, shortened: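 Steps: expose the mutant yeast strain to compound; grow alongside vehicle-treated cultures; measure growth; express inhibition against the vehicle cultures.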
# [6] = NCI Yeast Anticancer Drug Screen. Data for the mlh1 rad18 strain (AID 175); conditions: S. cerevisiae mlh1 rad18 strain growth inhibition; at 50.0 µM; active compounds read high
# Procedure, shortened: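 Genetically defined yeast (DNA repair-deficient) exposed to compounds; growth inhibition determined relative to vehicle.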
Structure (SMILES),growth inhibition [1],growth inhibition [2],growth inhibition [3],growth inhibition [4],growth inhibition [5],growth inhibition [6]
O=C(CCC(=O)Nc1ccc(Cl)cc1)CC(=O)c1ccc2ccccc2c1,-51%,-28.9%,-13.3%,8.4%,-31.1%,-29.9%
CCOC(=O)C(C(C)=O)C(c1ccc(OCc2ccccc2)c(C)c1)C(C(C)=O)C(=O)OCC (stereo unspecified),14.7%,3.9%,25.9%,27.1%,8.55%,19.9%
CCOC(=O)C1C(C)C2(C#N)C(=N)OC1(C)C2(C#N)C#N (stereo unspecified),21.5%,19.1%,-6.6%,1.5%,-22.4%,-12.9%
CC(CCC(=O)O)(CCC(=O)O)[N+](=O)[O-],0.85%,-1.1%,12.2%,-6.6%,12.6%,-8.8%
CN(C)c1ccc(/C=C2N=C(/C=C\c3ccccc3)OC\2=O)cc1,-5.5%,4.75%,-6.05%,0.25%,7.55%,9.45%
O=c1[nH]c2cccnc2[nH]c1=O,-8%,-44%,-32.8%,4%,-32.5%,-2.05%
CCOc1ccc(NC(=O)/C(CC(=O)c2sc(Nc3ccc(C)cc3)nc2C)=N\NC(N)=S)cc1,-33.3%,3.15%,8.95%,-49.6%,-11.4%,-35.5%
CCc1cccc(Nc2ccccc2C(=O)O)c1,42%,25.2%,29.8%,-26.6%,-2.05%,-2.2%
O=C1CSC(c2ccco2)N1CCN1C(=O)CSC1c1ccco1 (stereo unspecified),-19%,-5%,-12.7%,-39.4%,-8.6%,-15.7%
O=C(COc1cccc(C(=O)O)c1)Nc1ccccc1,3.5%,7.9%,12.4%,-1.4%,50.8%,8%
CCCCCCCCCC1OC(C)C(C)O1 (stereo unspecified),24.6%,7.55%,16.3%,-19.1%,1.55%,29.4%
CCOC1C(Br)Cn2c(=O)c3cc4ccccc4cc3c(=O)n2C1C (stereo unspecified),61.2%,8.15%,21.6%,44.3%,33.6%,33.2%
CCCN(C(=O)c1ccccc1)C(C#N)c1ccc(C(C#N)N(CCC)C(=O)c2ccccc2)cc1 (stereo unspecified),7%,1.2%,-24.4%,-10.9%,-11.8%,-32.5%
Cn1c(=O)c2c(n(C)c1=O)n1c(=O)c3ccccc3nc1n2C,12.9%,2.3%,-15.6%,-7.1%,-7.3%,-6.55%
CC(=O)NCCCCNS(=O)(=O)c1ccc(C)cc1,-16.1%,-3.15%,-17.4%,-6.1%,-0.7%,5.1%
Nc1cc(S(=O)(=O)O)cc2cccc(S(=O)(=O)O)c12,7%,-7.7%,0.35%,-20.6%,25.2%,30.8%
Cc1ccc(CO)cc1C,4.75%,-8.5%,-2.2%,-6.55%,-1.35%,-0.15%
CCCCCCCC(CCCCCCC)C(=O)OCCO,-7.4%,-7.9%,3.7%,-21.8%,-4.95%,-5.6%
CCOC1(C)OC2OC(COC(C)=O)C(OC(C)=O)C(OC(N)=O)C2O1 (stereo unspecified),-11.8%,0.05%,-5.75%,-34%,-1.15%,15.2%
Cc1ccc(C(=N)c2ccccc2Cc2cccc3ccccc23)c2ccccc12,12.4%,-22.1%,-30.2%,-36.9%,-34.4%,-15.6%
Nc1nc(Nc2ccccc2)nc(SCc2ccccc2)n1,9.7%,5.45%,-5.5%,-33.5%,0.15%,13.7%

Structure (SMILES),growth inhibition [1],growth inhibition [2],growth inhibition [3],growth inhibition [4],growth inhibition [5],growth inhibition [6]
CCOC(=O)C(=CC(C)(C)C)C(=O)OCC,3.9%,19.1%,2.8%,14.8%,21.1%,10%
O=C(N/N=C(\C1=Nc2ccc(Cl)cc2NC1O)C(O)/C=C/c1ccccc1)c1ccncc1 (stereo unspecified),17.6%,3.95%,-8.8%,-20.7%,-4%,7.7%
CC1=CC(=O)C(C(O)(C(F)(F)F)C(F)(F)F)C(C)(C)C1 (stereo unspecified),-37.1%,-38%,-5.45%,-23.8%,-4.95%,-6.9%
O=C1C=CC2(CC=CCC2)CC1 (stereo unspecified),5.25%,-8.4%,-1.6%,-23.4%,-11.8%,0.55%
COC1CCC(/C(C#N)=C/C2CCC(N(C)C)CC2)CC1 (stereo unspecified),12.9%,16.2%,20.9%,10.6%,9.85%,18.6%
O=C(c1ccccc1)C(O)(c1ccccc1)c1ccccc1,37.5%,-18.2%,3.8%,-31.1%,22.1%,0.8%
Oc1c(Cl)cccc1CN1CCOCC1,26.1%,6.15%,30.5%,25.1%,-9.35%,33%
CC1CCC(O)CC1C (stereo unspecified),-17.9%,-24.6%,-57%,27.2%,-33.6%,-10.1%
Cc1cccc(-c2nc(-c3cnccn3)n(Cc3ccccc3)n2)c1,-67.5%,-46.9%,-62%,-39.6%,-51.1%,-61.2%
Cc1cc(C)[n+]([O-])c(C)c1,-14.6%,-8.85%,-2.75%,-8.6%,-19.4%,-2.85%
Cc1cc[n+](Cc2ccccc2Cl)c(C)c1,19%,2.25%,14%,-4.15%,2.05%,4.9%
Cc1ccc2c(=O)cc(-c3ccccc3)[nH]c2n1,-48%,-57%,-42.1%,11.8%,-59.1%,-41.1%
CCCC1=C(CC)C(C(=O)Nc2c(C)cccc2C)=NC(S)N1 (stereo unspecified),-11.8%,-15.6%,0.65%,14.5%,1.15%,-19.1%
CC(=O)c1c(C)nc(SSc2nc(C)c(C(C)=O)c(-c3ccc(Cl)cc3)c2C#N)c(C#N)c1-c1ccc(Cl)cc1,-30.8%,-7.8%,-15.9%,6.35%,-26.2%,-2.2%
Cc1cc(=O)n(-c2c(C)cccc2Cl)c(/C=C(\O)c2ccncc2)n1,4.25%,-2.65%,3.8%,8.3%,4.15%,2.85%
CC12CCC(=O)C=C1CCC1C2C(=O)CC2(C)C1CCC2(O)C(=O)Cn1c(=O)cc[nH]c1=O (stereo unspecified),10.1%,7.75%,25.6%,11.8%,0.3%,7.65%
CCOC(=O)CC(=O)C(=O)OCC,2.05%,-4.75%,-4.8%,-25.6%,-18%,-27.2%
CCCCCOP(=O)(Cc1ccc(Cl)cc1)OCCCCC,99.6% (active),99.7% (active),99.5% (active),99.5% (active),99.4% (active),99.5% (active)
Cc1ccc(Cl)cc1NC(=O)CCc1ccccc1,3.7%,22.1%,23.6%,-1.6%,4.25%,21.1%
OCCn1nnc2ccccc21,-0.55%,-2%,-4.35%,5.35%,1.7%,-3.7%
